According to PubChem BioAssay (EPA / NIEHS):
Activity calls are given as the source filed them. The calls were made as follows: active = hit-call score of the fitted dose curve at least 0.9, where 1 is the maximum; inactive = score below 0.9.

Assay: STM_H9_OrnithineISnorm_perc: Stemina devTOX quickPredict H9 human embryonic stem cell (hESC)-based Assay for Ornithine (ORN) Metabolite Biomarker, Normalized (AID 2283712);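 also: ornithine released into spent medium during last day measured by mass spectrometry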
Excerpt: STM_H9_secretome utilizes undifferentiated H9 cells to measure relative changes in two metabolites, ornithine (ORN) and cystine (CYSS) in the secretome, targeting a critical drop in the ORN/CYSS ratio as a biomarker for developmental toxicity.STM_H9_OrnithineISnorm is one of 10 components calculated in the STM_H9_secretome assay. It measures the integrated area of the endogenous ornithine normalized to the spiked-in isotopically labeled standard and to the median value of the 0.1% DMSO neutral control treatment using UPLC-HRMS technology.Data from the assay component STM_H9_OrnithineISnorm_perc was analyzed at the assay endpoint STM_H9_OrnithineISnorm_perc in the positive analysis fitting direction relative to DMSO as the negative control and baseline of activity. Using a type of binding reporter, gain or loss-of-signal activity can be used to understand relative metabolite change.
H9 hESCs maintained in a pluripotent state were exposed to test compound for 72h with chemical replenishment with media replacement every 24h. Cell-conditioned media from the final 24-h treatment period was collected for analysis of the targeted biomarker, and cell viability of the corresponding cell layer was assessed. The chemical library was tested in blinded fashion. Each test plate included 1uM Methotrexate (MTX; Selleck Chemicals, Houston, Texas) as a positive reference, 5 nM MTX as a negative reference, 0.1% DMSO as the neutral (vehicle) control, and sample-level media blanks.H9 cell-conditioned media from the final 24-h treatment period was collected for analysis of the targeted biomarker and cell viability was measured from the corresponding cell layer. Cell viability was measured using the CellTiter-Fluor assay (Promega, Madison, Wisconsin) based on proteolytic cleavage of a substrate to fluorescent signal proportional to the number of living cells. The cell viability Relative Fluorescence Unit (RFU) was background corrected and normalized to mean RFU of the neutral control (0.1% DMSO). The collected H9-cell-conditioned media samples were processed for targeted biomarker analysis as described (Palmer et al., 2013). Briefly, spent media samples were deproteinized (40% acetonitrile) and processed for UPLC-HRMS. Data acquisition was performed using 4 separate UPLC-HRMS systems, consisting of an Agilent 1290 Infinity LC system (Agilent Technologies) interfaced with an Agilent high-resolution mass spectrometer (models G6520A, G6520B, G6530A, and G6224A). A Waters Acquity UPLC BEH Amide column (2.1mm x 50mm, 1.7lm particle size; Waters, Milford, Massachusetts) maintained at 40C was applied for separation of metabolites using a 6.5min solvent gradient with 0.1% formic acid in water and 0.1% formic acid in acetonitrile (1.0ml/min flow rate). Data were acquired using MassHunter Acquisition software (version B 04.00, Agilent Technologies). The extracted ion chromatogram (EIC) areas for ORN, CYSS, and their respective spike-in C13-standards were determined using the Agilent MassHunter Quantitative Analysis software, version B.05.00 or newer (Agilent Technologies), and data were normalized as described in Palmer et al. (2017).

With `COCCOCCOC` as the molecule, how does the outcome read?
Its outcome is “inactive”.

For `Cc1nc(-c2ccc3c(c2)CCN(CCC2CCC(NC(=O)/C=C/c4ccc(F)cc4)CC2)CC3)no1` (stereo not drawn), which outcome is on record?
The outcome was “inactive”.

For `Cc1oc(-c2ccccc2)nc1CCOc1cccc2c1ccn2CCC(=O)O`, which outcome is on record?
The outcome was “inactive”.

Which outcome does the source give for `Oc1ccc2ccccc2c1N=Nc1ccccc1` here?
Its outcome is “inactive”.

For `CCCc1cc(=O)[nH]c(=S)[nH]1`, which outcome is on record?
Its outcome is “inactive”.

Which AC50 does the source give for `COc1ccc(S(=O)(=O)N2C(=O)[C@@](c3ccccc3OC)(N3C[C@H](O)C[C@H]3C(=O)N(C)C)c3cc(Cl)ccc32)c(OC)c1` here?
Its AC50 is 5.99 µM (active).

For `O=C(O)Cc1ccccc1Nc1c(Cl)cccc1Cl`, which outcome is on record?
The outcome was “inactive”.

With `CCCCC(CC)COC(=O)CC(C(=O)OCC(CC)CCCC)S(=O)(=O)O` (stereo not drawn) as the molecule, how does the outcome read?
The outcome was “inactive”.

With `Cc1cc(NC(=O)C(=O)O)cc(C)c1Oc1ccc(O)c2c1CCC2` as the molecule, how does the outcome read?
The outcome was “inactive”.

With `COC(=O)c1ccc(O)cc1` as the molecule, how does the AC50 read?
The AC50 was 0.091 µM (active).

With `Cc1c(C(=O)O)c(O)cc2c1C(=O)c1c(O)c([C@@H]3O[C@H](CO)[C@@H](O)[C@H](O)[C@H]3O)c(O)c(O)c1C2=O` as the molecule, how does the outcome read?
The outcome was “inactive”.

With `CN1CCN(Cc2cc(-c3ccc4[nH]c(=O)oc4c3)co2)[C@@H](c2ccc(F)cc2)C1` as the molecule, how does the outcome read?
The outcome was “inactive”.

For `CCOc1ccc2c(c1)C(C)=CC(C)(C)N2`, which outcome is on record?
Its outcome is “inactive”.

For `COc1ccc2c(c1)c(CC(=O)O)c(C)n2C(=O)c1ccc(Cl)cc1`, which AC50 is on record?
The AC50 was 82.5 µM (active).

Which outcome does the source give for `CC(CO)OC(C)CO` (stereo not drawn) (tested in a mixture with another compound) here?
The outcome was “inactive”.

Which outcome does the source give for `Cc1cccc(Nc2cc(Cl)nc(SCC(=O)O)n2)c1C` here?
The outcome was “inactive”.

With `NC(=O)Cn1c(=O)cc(CCN2CCN(c3nccc4sccc34)CC2)c2ccc(F)cc21` as the molecule, how does the AC50 read?
Its AC50 is 0.0187 µM (active).

For `O=c1[nH]cc(F)c(=O)[nH]1`, which AC50 is on record?
Its AC50 is 4.61 µM (active).

With `CC1=C(/C=C/C(C)=C/C=C/C(C)=C/CO)C(C)(C)CCC1` as the molecule, how does the outcome read?
Its outcome is “inactive”.

Which outcome does the source give for `OC[C@@H](O)[C@@H](O)[C@H](O)[C@H](O)CO` here?
Its outcome is “inactive”.

For `Nc1ccccc1N`, which AC50 is on record?
The AC50 was 7.65 µM (active).

Which outcome does the source give for `O=c1c(O)c(-c2ccc(O)c(O)c2)oc2cc(O)cc(O)c12` here?
The outcome was “inactive”.

With `CCCCc1ccc2c(n1)[C@@H](c1ccc(OC)cc1C[C@H](C)C(=O)O)[C@H](C(=O)O)[C@H]2c1ccc2c(c1)OCO2` as the molecule, how does the outcome read?
The outcome was “inactive”.
